In the library only some 3.3% were active in any assay of this set; here they are far more common.
RE007 growth inh: less growth of the S. pombe RE007 Vpr strain; S. pombe RE007 Vpr strain, BacTiter-Glo ATP luminescence, 24 h; Potency, µM (highest dose often 92.2 µM), for inactives: at the top dose activity change, negative = less growth, usual class: inhibitors; 360,000 compounds, 0.21% hits; AID 651644; active = well fitted falling curve with a large enough effect; inconclusive = small, poorly fitted or top-dose-only effect; inactive = no such curve, though single readings can be large or run the other way; also: nearly all actives have a fitted effect of over 50% in size
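Fission yeast strain RE007, carrying one chromosomally integrated HIV-1 vpr copy, was seeded at OD 0.01 in PMG+AL medium with 23 nL pinned compound. After 24 h at 30 °C and 99% humidity, viability was read by BacTiter-Glo luminescence.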
LmPK inh: blocks Leishmania mexicana pyruvate kinase activity. Q27686. purified LmPK, Kinase-Glo ATP luminescence, 1 h. Potency, µM (highest dose often 57.5 µM), for the others: top-dose activity change, negative = inhibition, actives largely listed as inhibitors. 290,000 compounds, 0.37% hits. AID 1721
Target sequence (Q27686 whole entry, looked up): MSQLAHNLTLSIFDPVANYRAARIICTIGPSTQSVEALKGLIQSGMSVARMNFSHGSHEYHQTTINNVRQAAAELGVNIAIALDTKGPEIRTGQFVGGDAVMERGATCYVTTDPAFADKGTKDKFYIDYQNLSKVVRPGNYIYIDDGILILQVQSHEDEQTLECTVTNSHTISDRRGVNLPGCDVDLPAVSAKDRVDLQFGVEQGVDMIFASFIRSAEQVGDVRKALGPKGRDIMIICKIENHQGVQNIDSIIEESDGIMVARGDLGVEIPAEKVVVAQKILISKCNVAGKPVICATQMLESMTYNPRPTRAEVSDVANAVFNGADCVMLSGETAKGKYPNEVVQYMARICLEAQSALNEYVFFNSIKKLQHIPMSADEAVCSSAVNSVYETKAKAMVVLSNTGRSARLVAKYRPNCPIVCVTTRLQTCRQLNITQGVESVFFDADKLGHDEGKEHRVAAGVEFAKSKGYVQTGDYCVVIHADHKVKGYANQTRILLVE
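Purified LmPK (0.1 nM) with 0.5 mM PEP and 0.1 mM ADP in imidazole buffer pH 7.2 with MgCl2/KCl, 1 h at room temperature. ATP formed was read by luciferase luminescence and normalized to no-enzyme and uninhibited controls.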
Tb PYK inh: inhibitors of Trypanosoma brucei pyruvate kinase; Q57TT1; 410,000 compounds, 0.12% hits; TbPYK enzyme, Kinase-Glo Plus ATP luminescence, 45 min; Potency, µM (series often up to 76.8 µM), inactives show top-dose activity, negative = inhibition, hits mostly inhibitors; AID 624173; also: nearly all actives have a fitted effect of over 50% in size
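Assay buffer: 50 mM TEA pH 7.2, 100 mM KCl, 10 mM MgCl2, 0.05% BSA, 0.01% Tween-20. Pyruvate kinase from T. brucei plus substrate met compound, then ADP (130 uM final). Luminescence was read post 45 min RT.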
Sm TGR block: blocks Schistosoma mansoni thioredoxin glutathione reductase | Q962Y6 | AID 485364 | Potency, µM (series often up to 114 µM), inactives show top-dose activity change, negative = inhibition, hits mostly inhibitors | purified TGR, DTNB reduction, TNB absorbance 405 nm | 360,000 compounds, 3% hits; also: nearly all actives have a fitted effect of over 60% in size
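Kinetic colorimetric format: TGR-catalysed, NADPH-driven DTNB reduction monitored via TNB absorbance. Enzyme dispensed at 20 nM; compound exposure 15 min at room temperature before reaction start.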
FBPA Giardia inh: Giardia lamblia aldolase inhibition | A8B2U2 | purified Giardia FBPA | Potency, µM (doses to about 59.6 µM), for the others: top-dose activity, negative = inhibition, hits mostly inhibitors | 290,000 compounds, 0.71% hits | AID 2451; also: nearly all actives have a fitted effect of over 55% in size
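40 nM FBPA preincubated 10 min at RT with compound (up to 57.5 uM final), then substrate plus GAPDH/TPI/NAD/arsenate coupling and diaphorase/resazurin added. Fluorescence read after 20 min at RT, 525/598 nm.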
* marks the source's active call; other numbers are inactive results; ? = inconclusive; . = no result shown. Unless noted, calls follow the shape of the dose curve; as a rule, active = well fitted curve in the direction sought with a large enough effect; inconclusive = small, poorly fitted or top-dose-only effect, or another doubt; inactive = no such curve, though single readings can be large; an effect the other way counts as inactive or inconclusive. % is scaled to controls: 0 for no effect and ±100 for the full control effect; potency is read from the fitted curve at half-maximal effect.

SMILES | RE007 growth inh | LmPK inh | Tb PYK inh | Sm TGR block | FBPA Giardia inh
Cn1cnnc1SCc1ccccc1 | 4% | -1% | 4% | -3% | 1%
Cc1cccc(Nc2nc(N)nc(CCl)n2)c1 | 0% | -9% | -5% | 14µM* | -3%
Cc1ccc(NC2=NCC(=O)N2Cc2ccccc2)c(C)c1 | -13% | 0% | 2% | -19% | 0%
CCOc1ncnc2c1[nH]c1ccccc12 | 5% | -4% | -11% | 4% | -3%
O=C(COc1ccccc1C(=O)NCC1CCCO1)Nc1ccc(Cl)cc1Cl (configuration not stated) | 18% | 2% | -3% | -7% | 1%
CN(C)c1ncc2nc(CCc3ccccc3)c(=O)n(C[C@H]3CCCO3)c2n1 | . | . | -7% | . | -10%
CCNc1c(NC(=O)COc2ccc(Cl)cc2)c(=O)oc2ccccc12 | 8% | 1% | -2% | -1% | 4%
CC1CCN(C(c2ccc(N(C)C)cc2)c2nnnn2C(C)(C)C)CC1 (configuration not stated) | -2% | -2% | ? | 5.6µM* | -2%
Cc1nc(SCC(=O)NC(=O)NC(C)C)nc(C)c1C | 7% | 5% | -4% | -2% | 9%
COc1ccc(Br)cc1C(=O)O | 6% | 0% | -6% | 7% | 9%
Cc1ccc(SCC(=O)OCC(=O)N2CCN(C(=O)c3ccco3)CC2)c(C)c1 | 5% | . | 1% | 45µM* | .
C/C=C(\C)C(=O)NCCN1C2=NC[C@H](C(C)C)N2C[C@@H]1Cc1ccc(OC)cc1 | -1% | 0% | 0% | 0% | 11%
CCOC(=O)C1CCCN(C2CC(=O)N(c3cccc(C(F)(F)F)c3)C2=O)C1 (configuration not stated) | 8.9µM* | -2% | 5% | ? | -19%
Cc1cccc(Cl)c1OCCN1CCCC1 | -9% | -12% | 7% | -3% | 25µM*
CCOc1ccc(CN(C)C(=O)CN2C(=O)NC3(CCCc4ccccc43)C2=O)cc1 (configuration not stated) | 11% | . | -7% | -8% | .
COc1ccc(/C=C/C(=O)c2ccc[nH]2)cc1OC | -11% | 0% | 4% | 9% | 0%
CC1=C(O)C(=O)C=C2C1=CC=C1C2(C)CCC2(C)C3CC(C)(C(=O)O)CCC3(C)CCC12C (configuration not stated) | ? | . | 35µM* | . | .
O=C(NCc1ccco1)C1CCCN(S(=O)(=O)c2ccc(-n3cnnn3)cc2)C1 (configuration not stated) | -9% | -1% | 4% | 20µM* | 3%
Cc1cc(C(=O)NNC(=O)c2cccc(N(C)C)c2)c(C)o1 | -4% | 0% | -5% | 5% | .
O=C1c2ccccc2C(=O)N1OS(=O)(=O)c1ccc(F)cc1 | -7% | ? | -28% | 0.71µM* | 4%
NS(=O)(=O)c1ccc(Sc2nc3ccccc3s2)c([N+](=O)[O-])c1 | -8% | 8% | -3% | 45µM* | -12%
CC(C)Oc1ccc(N2CC(C(=O)Nc3ccccc3F)CC2=O)cc1 (configuration not stated) | 10% | -11% | -3% | 1% | 0%
O=C(CSc1ncn[nH]1)N1N=C2/C(=C/c3ccco3)CCCC2C1c1ccco1 (configuration not stated) | 19% | -4% | -1% | -32% | -1%
CCC(=O)c1cn(CC(=O)Nc2ccccc2)c2ccccc12 | 0% | 6% | 3% | 3% | 5%
Cc1cc2nc3s/c(=C/c4ccc(-c5ccccc5C(=O)O)o4)c(=O)n3c2cc1C | . | -5% | -20% | 3.5µM* | -6%
SMILES | RE007 growth inh | LmPK inh | Tb PYK inh | Sm TGR block | FBPA Giardia inh
CC1(C)CC(=O)c2cc(C(=O)NCc3ccco3)c(=O)n(-c3ccc(Cl)cc3)c2C1 | -6% | -2% | 1% | 32µM* | 0%
CC1=C(C(=O)N(C)C)CC(CC(=O)NCCCCc2ccccc2)C(=O)N1CCCN1CCCC1=O (configuration not stated) | 5% | . | -1% | . | .
Cc1nnc(NC(=O)c2nc(S(=O)(=O)Cc3ccccc3C)ncc2Cl)s1 | -20% | 1% | 0% | 25µM* | ?
CN(Cc1ccccc1)C(=O)c1ccc(NC(=O)Cc2ccc([N+](=O)[O-])cc2)cc1 | -17% | . | -7% | . | .
Cc1ccc(-n2nnc(-c3nccs3)n2)cc1 | ? | 14µM* | ? | -2% | 2%
COn1c(=O)c(-c2cccs2)[n+]([O-])c2ccccc21 | -22% | 0% | 6% | ? | -3%
Cc1ccc(S(=O)(=O)NCC(=O)N(CC(=O)NCC2CCCO2)Cc2ccccc2)cc1 (configuration not stated) | -15% | 6% | -3% | -28% | 3%
O=C(NCc1ccc(Cl)cc1)C(=O)NCC(c1cccs1)S(=O)(=O)c1ccc(Cl)cc1 (configuration not stated) | . | . | 1% | ? | .
Cc1[nH]c(=O)[nH]c(=O)c1/C=N/NC(=O)[C@H](C)N | -5% | -21% | -4% | 50µM* | ?
Cc1ccc(OCC(=O)N/N=C/C=C/c2ccco2)cc1C | -10% | -2% | 7% | 50µM* | -21%
O=[N+]([O-])c1ccc(S(=O)(=O)N2CCn3cccc3C2c2ccccc2F)cc1 (configuration not stated) | . | . | 4% | 35µM* | .
Cc1ccc(CNC(=O)CSc2nc(=O)n(Cc3ccco3)c3c2CCC3)cc1 | . | . | 4% | 40µM* | .
COc1ccc(Cl)cc1NC(=S)NCCCN1CCCC1=O | -2% | 0% | -3% | 50µM* | 1%
Cn1c(N)c(C(=O)COC(=O)c2cc(C(F)(F)F)nc3ccccc23)c(=O)n(Cc2ccccc2)c1=O | 0% | -1% | -2% | 36% | -1%
Cc1ccc(OCC(=O)c2cc(C)c(C)cc2C)c([N+](=O)[O-])n1 | -9% | 4% | -9% | 16µM* | -18%
COc1ccc(N2CSC3=C(C#N)C(c4ccc(OC)c(OC)c4)CC(=O)N3C2)c(OC)c1 (configuration not stated) | -5% | 0% | 7.9µM* | 7.9µM* | 1.4µM*
CCCCNC(=O)c1[nH]c2ccccc2c1Sc1ccc(C)cc1 | . | . | -12% | 2% | .
CCCCCc1c2c(cc(O)c1C(=O)O)OC(=O)c1cc(C(=O)CCCC)c(OC)cc1O2 | 13% | . | -5% | . | 14%
Cc1cccc(CS(=O)(=O)Cc2ccc(C(=O)NCc3cccs3)o2)c1 | -11% | 10% | 2% | 35µM* | 4%
O=C(NC1CCCCC1)[C@@H]1CSC2c3ccccc3C(=O)N21 (some centres not stated) | -7% | 7% | 4% | 3% | -5%
COc1ccc(CCNC(=O)CSc2ccc(-c3ccco3)nn2)cc1OC | 5% | -3% | -1% | 18µM* | -11%
CC(=C\C(=O)O)/C(=C/c1ccc(C)o1)C(=O)O | -6% | 3% | -2% | 32µM* | -13%
Cc1nnsc1NC(=O)OCC(C)C | -7% | -5% | -1% | 0% | 0%
N#CCCn1cc(C=C(C#N)C#N)c(-c2ccc(Cl)cc2)n1 | -22% | 1% | 1% | 1.3µM* | -27%
